15 molecules from PubChem BioAssay (NCI) can be followed below.

This is part of a sample that, as a whole, favours compounds with a hit. Of some 83,000 tested, about 20% had one in any assay.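 Assay: single dose, 48 h. Readout: percent growth (0 = no net growth; negative = cell death). Active: <10.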 Active and inactive are the calls of the source.

The subject of the assay is HL-60(TB) leukemia. The assay can be described thus: NCI-60 one-dose screen, 48 h (100 = growth as untreated, 0 = no growth, -100 = all killed). The following applies: 10 µM unless noted.
As to `CCC(=O)c1c(C)[nH]c(C)c1C`, the growth was 92.8% (inactive).

As to `O=C(N/N=C\c1cc(Cl)ccc1[N+](=O)[O-])c1ccco1`, the growth was 107% (inactive).

Take `COC[C@H](C)n1c(C2CCOCC2)nc2cnc3cc(-c4c(C)noc4C)c(OC)cc3c21`: the growth is 31.5% (inactive).

Take `O=C(NCCNC(=O)Oc1cccc2ccccc12)Oc1cccc2ccccc12`: the growth is 79.7% (inactive).

Regarding `COc1cc(NC(=O)CCSc2nc3ccccc3c(=O)n2Cc2ccccc2)cc(OC)c1OC`, the growth is 104% (inactive).

With `COc1ccc(/C=C(/C(=O)N2CCN(c3ccccc3)CC2)c2cc(OC)c(OC)c(OC)c2)cc1O`, the growth is -34.5% (active).

With `O=C(C(=O)c1cc(Br)ccc1O)c1cc(Br)ccc1O`, the growth was 27.4% (inactive).

As to `COc1ccc(-c2nc(SCC(C)C)nc(Nc3ccc([N+](=O)[O-])cc3)c2C#N)cc1`, the growth is 90.5% (inactive).

Take `CCN(CC)CCS(=O)(=O)CCNc1ccnc2cc(Cl)ccc12`: the growth was -22.5% (active).

Turning to `CCN(CC)C(=O)c1cccnc1`, the growth is 93.8% (inactive).

As for `CO[C@@H](C(=O)N1Cc2[nH]nc(NC(=O)c3ccc(N4CCN(C)CC4)cc3)c2C1)c1ccccc1`, the growth was 16.8% (inactive).

For the molecule `COc1cc(-c2nc3ccccc3s2)ccc1NC(=O)COc1ccc(Cl)cc1`, the growth is 56.3% (inactive).

In the case of `Nc1ncc(-c2ccc(C(F)(F)F)cc2)c(NC2CCCCCC2)n1`, the growth is 16.8% (inactive).

Turning to `CCOC(=O)C(c1ccccc1)N1C(=O)c2ccccc2C1=O` (stereo not given), the growth was 115% (inactive).

As for `Cn1cc(C(=O)c2nc(-c3cn(C)c4ccc(F)cc34)no2)c2cc(F)ccc21`, the growth is 93.3% (inactive).
